Laboratory results from PubChem BioAssay (NCATS).
Results filed as inconclusive are left out. Active and inactive are the calls of the source. The call rests on the fitted dose curve; in most records, active means well fitted curve in the direction sought with a large enough effect; inconclusive means small, poorly fitted or top-dose-only effect, or another doubt; inactive means no such curve, though single readings can be large; an effect the other way counts as inactive or inconclusive. *1 amine or outer side, *2 acyl side, *3 side chain or, on linkers, in order; H or OH if unused. Where a SMILES comes first, the peptide text is derived from it. Bridges are numbered along the chain shown (N, C = ends). [ ]: non-standard residue; d: D form. The star is where a group is joined. ξ: configuration not given here. ξhTyr(3S-OH,4S-OH,3'-OSO3H) = NC(C(=O)O)[C@H](O)[C@@H](O)c1ccc(O)c(OS(=O)(=O)O)c1; Orn(4R-OH,5R-OH) = O=C([C@H](C[C@@H](O)[C@@H](O)N[*:3])N[*:1])[*:2]; X2 = CCCCCOc1ccc(-c2cc(-c3ccc(C(=O)*)cc3)no2)cc1; X3 = C[C@H]1CN([*:1])C(C(=O)[*:2])[C@H]1O; ξGln(3R-OH) = NC(=O)C[C@@H](O)C(N)C(=O)O; ξPro(4R-OH) = O=C(O)C1C[C@@H](O)CN1; ξThr(3R) = C[C@@H](O)C(N)C(=O)O

What was measured:
[1] = target: Calcium and integrin-binding protein 1 (Homo sapiens) (UniProt Q99828); test: Primary qHTS for Identification of Calcium Integrin Binding Protein 1 (CIB1) Competitor (AID 1508620);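 further: GST tagged CIB1 binding a fluorescein labelled alphaIIb integrin peptide tracer; top concentration of the series differs between compounds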
Calcium and integrin-binding protein 1 (Homo sapiens), sequence (Q99828 whole entry, looked up): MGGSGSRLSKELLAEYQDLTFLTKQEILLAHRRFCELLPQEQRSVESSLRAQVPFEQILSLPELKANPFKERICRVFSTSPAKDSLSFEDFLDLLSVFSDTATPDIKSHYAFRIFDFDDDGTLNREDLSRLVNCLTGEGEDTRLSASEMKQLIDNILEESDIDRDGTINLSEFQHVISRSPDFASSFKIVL
How it was run: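 Fluorescence polarization competition: CIB1-GST (1 uM final) preincubated with compound 15 min at room temperature, then FITC-labeled alphaIIb peptide (100 nM final) added for another 15 min. Polarization read at Ex 480/Em 540.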

[2] = Primary qHTS for inhibitors of nuclear receptor binding SET domain protein 2 (NSD2) in an isogenic RCH-ACV NSD2 p.E1099K mutant (9B) (AID 1645876); further: nearly all actives have a fitted effect of over 70% in size
[3] = Primary qHTS for inhibitors of nuclear receptor binding SET domain protein 2 (NSD2) in an RCH-ACV wild type WT cells (2C) (AID 1645877); further: nearly all actives have a fitted effect of over 70% in size
On the % scale 0 is the no-effect control and ±100 the full control effect.

COc1cc(C[C@@]2(O)CO[C@@H](c3ccc(O[C@@H]4O[C@H](CO)[C@@H](O)[C@H](O)[C@H]4O)c(OC)c3)[C@H]2CO)ccc1O
inactive: Potency [1] | Potency [2] | Potency [3]

CC1(C)C2CC[C@]3(C)C(C(=O)C=C4[C@H]5C[C@@](C)(C(=O)O)CC[C@]5(C)CC[C@]43C)[C@@]2(C)CC[C@@H]1O (stereo partly specified)
inactive: Potency [1] | Potency [2] | Potency [3]

CC(=O)O[C@@]1(C)[C@@H]2CC(=C(C)C)C(=O)C[C@@]2(C)CC[C@H]1OC(=O)C1(C)OC1C (stereo partly specified)
inactive: Potency [1] | Potency [2] | Potency [3]

C=C(C(=O)O)[C@H]1C[C@]2(C)C(=O)CC[C@]23O[C@H]1C[C@@H]3C
inactive: Potency [1] | Potency [2] | Potency [3]

COC(=O)C(CC1(O)c2ccccc2N2C(=O)C(CC(C)C)NC21)n1cnc2ccccc2c1=O (stereo unspecified)
inactive: Potency [1] | Potency [2] | Potency [3]

CC(C)(Oc1ccc(-c2nc3cc(Cl)ccc3s2)cc1)C(=O)O
inactive: Potency [1] | Potency [2] | Potency [3]

O=C(/C=C/N1C[C@@H]2C[C@@H]1CN2c1ccccn1)c1ccccc1O
inactive: Potency [1] | Potency [2] | Potency [3]

C[C@H]1[C@H](C)CC[C@]2(C(=O)O)CC[C@]3(C(=O)O)C(=CCC4[C@@]5(C)CC[C@H](O[C@@H]6O[C@@H](C)[C@H](O)[C@@H](O)[C@H]6O)C(C)(C)C5CC[C@]43C)[C@H]12 (stereo partly specified)
inactive: Potency [1] | Potency [2] | Potency [3]

Cc1ccc(-c2c(-c3nn(C)c4ncnc(N5CC[C@H](N6CCCCC6)C5)c34)cnn2C)cc1
inactive: Potency [1] | Potency [2] | Potency [3]

CC1CC(=O)[C@]2(O)C(C(=O)OCCc3ccc(O)c(O)c3)=CO[C@@H](O[C@@H]3O[C@H](CO)[C@@H](O)[C@H](O)[C@H]3O)[C@H]12 (stereo partly specified)
inactive: Potency [1] | Potency [2] | Potency [3]

COc1ccc(O[C@@H]2O[C@H](CO)[C@@H](O)[C@H](O)[C@H]2O)cc1OC
inactive: Potency [1] | Potency [2] | Potency [3]

CC1(C(=O)O)CCCC2(C)C3CC4C5CC3(CCC12)CC45C (stereo unspecified)
inactive: Potency [1] | Potency [2] | Potency [3]

CCCCCOc1ccc(-c2cc(-c3ccc(C(=O)N[C@H]4C[C@@H](O)[C@@H](O)NC(=O)C5[C@@H](O)[C@@H](C)CN5C(=O)C([C@H](O)CC(N)=O)NC(=O)C([C@H](O)[C@@H](O)c5ccc(O)c(OS(=O)(=O)O)c5)NC(=O)C5C[C@@H](O)CN5C(=O)C([C@@H](C)O)NC4=O)cc3)no2)cc1 (stereo partly drawn) (X2-[Orn(4R-OH,5R-OH)][ξThr(3R)][ξPro(4R-OH)][ξhTyr(3S-OH,4S-OH,3'-OSO3H)][ξGln(3R-OH)][X3]; lactam 1-C)
inactive: Potency [1] | Potency [2] | Potency [3]

CC1(C)CCC2(C(=O)O)CCC3(C)C(=CCC4C5(C)CCC(O)C(C)(CO)C5C(O)CC43C)C2C1 (stereo unspecified)
inactive: Potency [1] | Potency [2] | Potency [3]

COc1cc(O)cc(O[C@@H]2O[C@H](CO)[C@@H](O[C@@H]3OC[C@](O)(CO)[C@H]3O)[C@H](O)[C@H]2O)c1OC
inactive: Potency [1] | Potency [2] | Potency [3]

COC(=O)C1=COC(OC2OC(CO)C(O)C(O)C2O)C2C(C)C(OC(C)=O)C(OC(=O)c3ccccc3)C12 (stereo unspecified)
inactive: Potency [1] | Potency [2] | Potency [3]

CC1=CCC[C@@H]2[C@](CCc3ccoc3)(C(=O)O)[C@H](C)CC[C@@]12C
inactive: Potency [1] | Potency [2] | Potency [3]

C[C@@H]1O[C@@H](O[C@H]2[C@H](O[C@H]3[C@H](O[C@H]4CC[C@@]5(C)C(CC[C@]6(C)C5CC=C5[C@@H]7CC(C)(C)C[C@@H](O)[C@]7(C)CC[C@]56C)C4(C)C)O[C@H](C(=O)O)[C@@H](O)[C@@H]3O)O[C@H](C(=O)O)[C@H](O)[C@@H]2O)[C@H](O)[C@H](O)[C@H]1O (stereo partly specified)
inactive: Potency [1] | outcome [2] inactive [at 9.23 µM] | outcome [3] inactive [at 9.23 µM]

CC(=O)OC1CCC2(C)C(CCC3(C)C2CC=C2C4CC(C)(C)CCC4(C)CCC23C)C1(C)C(=O)O (stereo unspecified)
inactive: Potency [1] | Potency [2] | Potency [3]

CC1(C)CCC2(C(=O)O)C(O)CC3(C)C(=CCC4C5(C)CCC(OC6OC(CO)C(O)C(O)C6OC6OC(CO)C(O)C(O)C6OC6OCC(O)(CO)C6O)C(C)(C)C5CCC43C)C2C1 (stereo unspecified)
inactive: Potency [1] | activity change, negative = viability loss [2] 3.44% [at 9.23 µM] | activity change, negative = cell killing [3] 2.63% [at 9.23 µM]

C=CC(C)(CCC=C(C)C)O[C@@H]1O[C@H](CO)[C@@H](O)[C@H](O)[C@H]1O (stereo partly specified)
inactive: Potency [1] | Potency [2] | Potency [3]

CC1=CCC[C@@H]2[C@@](C)(CCc3ccoc3)[C@H](C(=O)O)CC[C@@]12C
inactive: Potency [1] | Potency [2] | Potency [3]

CC1(C)CC[C@]2(C(=O)O[C@@H]3O[C@H](CO[C@@H]4O[C@H](CO)[C@@H](O)[C@H](O)[C@H]4O)[C@@H](O)[C@H](O[C@@H]4O[C@H](CO)[C@@H](O)[C@H](O)[C@H]4O)[C@H]3O)[C@H](O)C[C@]3(C)C(=CCC4[C@@]5(C)CC[C@H](O[C@@H]6OC[C@@H](O)[C@H](O)[C@H]6O)[C@@](C)(C(=O)O)C5CC[C@]43C)[C@@H]2C1 (stereo partly specified)
inactive: Potency [1] | activity change, negative = viability loss [2] -2.24% [at 9.23 µM] | activity change, negative = cell killing [3] -1.62% [at 9.23 µM]

OC[C@H]1O[C@@H](OCCc2ccccc2)[C@H](O)[C@@H](O)[C@@H]1O
inactive: Potency [1] | Potency [2] | Potency [3]

CC1(C)CC2C(O)C3=C(CC(C)(O)C2C1)C(=O)OC3 (stereo unspecified)
inactive: Potency [1] | Potency [2] | Potency [3]

CC(C)c1ccc2c(c1)C(O)CC1C(C)(C(=O)O)CCCC21C (stereo unspecified)
inactive: Potency [1] | Potency [2] | Potency [3]

COc1cc(/C=C/C(=O)O[C@@H]2O[C@H](CO)[C@@H](O)[C@H](O)[C@H]2O)ccc1O
inactive: Potency [1] | Potency [2] | Potency [3]

CC1(C)CC[C@]2(C(=O)O[C@@H]3O[C@H](CO)[C@@H](O)[C@H](O)[C@H]3O)CC[C@]3(C)C(=CCC4[C@@]5(C)CC[C@H](OC6OC(C(=O)O)C(OC7OC(CO)C(O)C(O)C7O)C(O)C6O)C(C)(C)C5CC[C@]43C)C2C1 (stereo partly specified)
inactive: Potency [1] | activity change, negative = viability loss [2] -8.98% [at 9.23 µM] | activity change, negative = cell killing [3] -22.4% [at 9.23 µM]

CC(=O)O[C@H]1[C@H](O[C@H]2CC[C@]34C[C@]35CC[C@]3(C)[C@@H]([C@@]6(C)CC[C@@H](C(C)(C)O)O6)[C@@H](O)C[C@@]3(C)[C@@H]5C[C@H](O[C@@H]3O[C@H](CO)[C@@H](O)[C@H](O)[C@H]3O)[C@H]4C2(C)C)OC[C@@H](OC(C)=O)[C@@H]1O
inactive: Potency [1] | Potency [2] | Potency [3]

COC(=O)C1(O)C(OC(C)=O)CCC2C3(CC(c4ccoc4)OC3=O)C(C)=CCC21C(=O)OC (stereo unspecified)
inactive: Potency [1] | Potency [2] | Potency [3]

CC(C)C1NC(=O)CNC(=O)C2CCCN2C(=O)C(Cc2c[nH]c3ccccc23)NC(=O)CNC(=O)C(Cc2ccc(O)cc2)NC(=O)CNC1=O (stereo unspecified) (cyclo(GVGYGWP); configuration not given here)
inactive: Potency [1] | Potency [2] | Potency [3]

COC1OC(=O)C2=C1C1(C)CCCC(C)(C)C1CC2O (stereo unspecified)
inactive: Potency [1] | Potency [2] | Potency [3]

CC12CC(O)C(O)C=C1c1cc(O)cc(O)c1C(=O)O2 (stereo unspecified)
inactive: Potency [1] | Potency [2] | Potency [3]

C=Cc1ccc(O[C@@H]2O[C@H](CO[C@@H]3O[C@@H](C)[C@H](O)[C@@H](O)[C@H]3O)[C@@H](O)[C@H](O)[C@H]2O)cc1
inactive: Potency [1] | Potency [2] | Potency [3]

C[C@@H]1[C@H](O)[C@@H]2OC(=O)C3=C2[C@H](CCC3)[C@@]12C[C@@H](c1ccoc1)OC2=O
inactive: Potency [1] | Potency [2] | Potency [3]

C=C1C2(C)CC3C4(C)C=CC(=O)OC(C)(C)C4CCC3(C)C1(C(=O)OC)C(=O)C(C)(O)C2=O (stereo unspecified)
inactive: Potency [1] | Potency [2] | Potency [3]

CC1=C2C(=O)C=C(CO[C@@H]3O[C@H](CO)[C@@H](O)[C@H](O)[C@H]3O)[C@@H]2[C@H]2OC(=O)[C@H](C)[C@@H]2CC1
inactive: Potency [1] | Potency [2] | Potency [3]

C[C@]1(C2CCCC2)Cc2cc(OCC(=O)O)c(Cl)c(Cl)c2C1=O
inactive: Potency [1] | Potency [2] | Potency [3]

CC1(C)CC[C@]2(C(=O)OC3OC(CO)C(O)C(O)C3O)CC[C@]3(C)C(=CCC4[C@@]5(C)C[C@@H](O)[C@H](OC6OC(C(=O)O)C(O)C(O)C6O)C(C)(C)C5CC[C@]43C)[C@@H]2C1 (stereo partly specified)
inactive: Potency [1] | activity change, negative = viability loss [2] -7.32% [at 9.23 µM] | activity change, negative = cell killing [3] -10.4% [at 9.23 µM]

C[C@@H]1O[C@@H](OC2C(CO)OC(OCC3OC(OC(=O)[C@]45CCC(C)(C)CC4C4=CCC6[C@@]7(C)CC[C@@H](O)[C@](C)(C(=O)O)C7CC[C@@]6(C)[C@]4(C)CC5)C(O)C(O)C3O)C(O)C2O)[C@H](O)[C@H](O)[C@H]1O (stereo partly specified)
inactive: Potency [1] | activity change, negative = viability loss [2] 0.361% [at 9.23 µM] | outcome [3] inactive [at 9.23 µM]

C=C1C(OC(C)=O)CCC2(C)CCC(C(C)(C)O)CC12 (stereo unspecified)
inactive: Potency [1] | Potency [2] | Potency [3]

COC(=O)[C@]1(C)CCC[C@@]2(C)[C@@H]3CC[C@@H]4C[C@@]3(CC[C@@H]21)C[C@H]4C(=O)O
inactive: Potency [1] | Potency [2] | Potency [3]

CC(C)C1(O)C=C2C(=O)CC3C(C)(C(=O)O)CCCC3(C)C2CC1 (stereo unspecified)
inactive: Potency [1] | Potency [2] | Potency [3]

CC(=O)OC1CC(=O)C2(C)C3CC4=C(OC(C)CC4=O)OC3(C)CCC2C1(C)C (stereo unspecified)
inactive: Potency [1] | Potency [2] | Potency [3]

Cc1sc(C)c(C(=O)NC2(c3ccc(C(=O)O)cc3)CC2)c1Cc1ccc(C(F)(F)F)cc1
inactive: Potency [1] | Potency [2] | Potency [3]

COC(=O)C1=C[C@@H](O)[C@@H](O)[C@H](O[C@@H]2O[C@H](CO)[C@@H](O)[C@H](O)[C@H]2OC(=O)/C=C/c2ccccc2)C1
inactive: Potency [1] | Potency [2] | Potency [3]

C=CC(C)(O)CC/C=C(\C)C(=O)O[C@@H]1[C@@H](O)[C@H](OC(C)(C=C)CC/C=C(\C)C(=O)O[C@@H]2O[C@H](CO)[C@@H](O)[C@H](O)[C@H]2O)O[C@H](CO)[C@H]1OC(=O)/C(C)=C/CCC(C)(O)C=C (stereo partly specified)
inactive: Potency [1] | activity change, negative = viability loss [2] -6.17% [at 9.23 µM] | activity change, negative = cell killing [3] -2.41% [at 9.23 µM]
